Assay results reported in PubChem BioAssay (NCI).
The panel holds about 79,000 compounds, 15% with a hit somewhere; the sample as a whole holds those more often. Activity calls are given as the source filed them. Cut-off read from the data, not from the text of the source: active = growth inhibition above about 70%; inactive = the rest.

Columns and labels:
[1] = NCI Yeast Anticancer Drug Screen. Data for the rad50 strain (AID 155);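 note: 0% = growth of vehicle-only cultures of the same strain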; details: S. cerevisiae rad50 strain growth inhibition, stronger effect = higher value; at 50.0 µM unless noted
In short: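 Inhibition values express reduced yeast growth in compound-treated cultures relative to vehicle-treated controls.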

[2] = NCI Yeast Anticancer Drug Screen. Data for the mec2-1 strain (AID 157); details: S. cerevisiae mec2-1 strain, stronger effect = higher value; at 50.0 µM unless noted
In short: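 Growth inhibition is read against vehicle-treated controls after compound exposure of the mec2-1 yeast strain, which is defective in DNA damage repair or cell cycle control.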

[3] = NCI Yeast Anticancer Drug Screen. Data for the sgs1 mgt1 strain (AID 161);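 note: 0% = growth of cultures given vehicle only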; details: S. cerevisiae sgs1 mgt1 strain, stronger effect = higher value; at 50.0 µM unless noted
In short: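 Growth of a repair-deficient yeast mutant was monitored after compound treatment and expressed as inhibition relative to vehicle-treated cultures.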

[4] = NCI Yeast Anticancer Drug Screen. Data for the cln2 rad14 strain (AID 165);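 note: 0% = growth equal to vehicle treated cultures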; details: S. cerevisiae cln2 rad14 strain, stronger effect = higher value; at 50.0 µM unless noted
In short: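 Growth inhibition, relative to vehicle-treated controls, is the read-out. The test organism is a yeast strain with defined genetic alterations, cln2 rad14.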

[5] = NCI Yeast Anticancer Drug Screen. Data for the bub3 strain (AID 167); details: S. cerevisiae bub3 mutant strain, stronger effect = higher value; at 50.0 µM unless noted
In short: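 Steps: expose the mutant yeast strain to compound; grow alongside vehicle-treated cultures; measure growth; express inhibition against the vehicle cultures.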

[6] = NCI Yeast Anticancer Drug Screen. Data for the mlh1 rad18 strain (AID 175); details: S. cerevisiae mlh1 rad18 strain growth inhibition, stronger effect = higher value; at 50.0 µM unless noted
In short: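 Cells of a genetically altered yeast strain, deficient in DNA damage repair, were treated with compound. Their growth was then compared with that of vehicle-treated cultures to give inhibition.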

Measured: growth inhibition

COC(=O)C(Cc1ccc(N(C)C)cc1)(NC(=O)c1ccccc1)P(=O)(OC)OC (centres undefined)
inactive: [1] -17.8% | [2] 10.8% | [3] -28.2% | [4] 1.9% | [5] 4.4% | [6] -5.4%

Brc1ccccc1C#Cc1ccccc1Br
inactive: [1] 0.7% | [2] -4.6% | [3] 16.3% | [4] -1.25% | [5] 10.1% | [6] 19.1%

Nc1nc2cc(F)ccc2o1
inactive: [1] 1.05% | [2] -26.1% | [3] -9.7% | [4] -20.1% | [5] -21.6% | [6] -15.2%

CCN(CC)CCC1CCCCN1CC(=O)N1c2ccccc2NC(=O)c2ccccc21 (centres undefined)
inactive: [1] -2.9% | [2] 2% | [3] 8.9% | [4] 8.2% | [5] -0.9% | [6] 0.25%

Cc1cc(=O)[nH]c2[nH]c(=O)ccc12
inactive: [1] -11.4% | [2] 0.05% | [3] -1.5% | [4] -6.35% | [5] -2.2% | [6] 2%

CC1=C(C(=O)Nc2cc(=O)n(C)c(=O)n2C)C(c2cccc([N+](=O)[O-])c2)C(C(=O)Nc2cc(=O)n(C)c(=O)n2C)=C(C)N1
inactive: [1] 8.7% | [2] 32.1% | [3] 24.9% | [4] 21.9% | [5] 24.4% | [6] 41.8%

O=[N+]([O-])c1cccc(S/N=C/c2ccccc2O)c1
active: [1] 98.8% | [2] 99.5% | [3] 99.2% | [4] 97.5% | [5] 99.2% | [6] 99%

CCOC(=O)C(NC(C)=O)(Nc1ccc(S(N)(=O)=O)cc1)C(F)(F)F (centres undefined)
inactive: [1] -16.2% | [2] 1.55% | [3] 3.95% | [4] 27.6% | [5] 7.7% | [6] -28.9%

COc1ccc(/C=N/NC(=O)c2ccccc2)c(OC)c1
inactive: [1] 17.1% | [2] 0% | [3] 6.65% | [4] 17.7% | [5] 28.2% | [6] 9.3%

COc1cc(NC(C)=O)c2c(c1)SCC(=O)N2
inactive: [1] 3.2% | [2] -34.5% | [3] -3.7% | [4] 5.2% | [5] 24% | [6] 1.4%

O=S1(=O)OCCOS(=O)(=O)C1Cc1nc2ccccc2[nH]1
inactive: [1] 3.25% | [2] 15.8% | [3] 1.25% | [4] 56.9% | [5] -0.05% | [6] 37.1%

Brc1cc(Br)cc(CN2CCOCC2)c1
inactive: [1] 34% | [2] 15.1% | [3] 49.6% | [4] 48% | [5] 56.8% | [6] 46.2%

Cc1ccc(C(CC(=O)C(C)(C)CN2CCCCC2)SCCS(=O)(=O)O)cc1 (centres undefined)
inactive: [1] 7.5% | [2] -7.95% | [3] 11.1% | [4] 9.4% | [5] 4.3% | [6] 20%

CCCCCC1CC(=O)NC1C(=O)O (centres undefined)
inactive: [1] -2.75% | [2] 1.25% | [3] -10.8% | [4] -8.8% | [5] -1.15% | [6] -8.95%

O=C(c1ccccc1)C(F)S(=O)(=O)O (centres undefined)
inactive: [1] -5.7% | [2] -7.75% | [3] -9.05% | [4] -25.8% | [5] 6.2% | [6] 16.9%

CCOC(=O)C(CCc1ccccc1)C(C)=O (centres undefined)
inactive: [1] -0.75% | [2] -7.95% | [3] -0.25% | [4] 40.5% | [5] 2.45% | [6] -11.8%

COc1ccc(N2C(N)=C(C#N)C(C#N)(C#N)C2c2cccc([N+](=O)[O-])c2)cc1 (centres undefined)
active: [6] 79.7%
inactive: [1] 8.8% | [2] -5.05% | [3] -2.05% | [4] 0.25% | [5] -31.9%

CNC(=O)N(CCCC(NC(C)=O)C(=O)NCc1ccccc1)Cc1ccccc1 (centres undefined)
inactive: [1] 16.1% | [2] 3.4% | [3] -7.95% | [4] 17.6% | [5] 8.5% | [6] 18.9%

CCN(CC)CCn1c2cc3c(cc2c(=O)c2cccnc21)OCO3
inactive: [1] -18.1% | [2] -17.6% | [3] -29.4% | [4] 13.8% | [5] -34% | [6] 24.1%
